In PubChem BioAssay (EPA / NIEHS):
The source made the active and inactive calls. How the source made its calls: active means hit-call score of the fitted dose curve at least 0.9, where 1 is the maximum; inactive means score below 0.9.

assay: ATG_M_19_CIS: Attagene CIS-FACTORIAL HepG2 Assay for M19 Transcription Factor (Internal Marker) (AID 2282939); conditions: HepG2 Attagene CIS-FACTORIAL M19 internal marker reporter; actives raise or lower the signal
In short: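 In this multiplexed cell assay, transiently transfected HepG2 reporter units report endogenous transcription-factor activity; after 24 hours of treatment, labelled reporter cDNA fragments are quantified by capillary electrophoresis and fitted bidirectionally against DMSO.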

outcome, inactive:
CC1(C)S[C@@H]2[C@H](NC(=O)[C@H](N)c3ccccc3)C(=O)N2[C@H]1C(=O)O
CCC(C)(CCC(C)C)C(=O)O (stereo unspecified)
Cc1cc(C)c(S(=O)(=O)O)cc1N=Nc1cc(S(=O)(=O)O)c2ccccc2c1O
CCCc1c(OCCCCc2nn[nH]n2)ccc(C(C)=O)c1O
Clc1ccccn1
c1cc(N(CC2CO2)CC2CO2)ccc1Cc1ccc(N(CC2CO2)CC2CO2)cc1 (stereo unspecified)
CCCCCCOC(=O)CCCCCCCC(=O)OCCCCCC
CC1=NN(c2cc(Cl)c(S(=O)(=O)O)cc2Cl)C(=O)C1N=Nc1ccc(S(=O)(=O)O)cc1 (stereo unspecified)
O=C(O)Cc1c[nH]c2ccccc12
CCCCCCCCCCC1CO1 (stereo unspecified)
NCc1ccccc1
O=[N+]([O-])c1ccc2nc[nH]c2c1
CCCCn1cc[n+](C)c1
CC(C)CC(=O)O
C[Si](C)(C)O[Si](C)(C)O[Si](C)(C)C
Cc1cc(O)cc(C)c1Cl
CC(C)n1c(/C=C/[C@@H](O)C[C@@H](O)CC(=O)O)c(-c2ccc(F)cc2)c2ccccc21
CC1=C(CC=O)C(C)(C)CCC1
CC(O)(P(=O)(O)O)P(=O)(O)O
Cc1cccnc1
Cc1ccccc1S(N)(=O)=O
C=C(C)C(=O)OCC1CCCO1 (stereo unspecified)
OCCOCCOCCOCCOCCO
C1=CCC=C1
CC(C)CC(=O)CC(C)CC(C)C (stereo unspecified)
CCCOCCC
